Consider 7 compounds from PubChem BioAssay (Tox21).

A short description of experiment [1]: qHTS assay for small molecule agonists of the p53 signaling pathway (AID 651631; calls by dose curve; further: nearly all actives have a fitted effect of over 15% in size). The method in brief:
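Read-out is beta-lactamase FRET fluorescence measured 2 h after substrate addition at room temperature, in HCT-116 cells with a p53 response element-driven reporter exposed to compounds for 16 h at 37 °C.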

A short description of experiment [2]: qHTS assay for small molecules that induce genotoxicity in human embryonic kidney cells expressing luciferase-tagged ATAD5 (AID 651632). Further: nearly all actives have a fitted effect of over 15% in size. Put shortly: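 ATAD5-luc HEK293T, 2,000 cells/well; cpd or DMSO pin-transferred; 16 hr, 37C/5% CO2; Amplite 30 min RT; luminescence.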
A general note: qHTS replaces the single test concentration by a dilution series.

Experiment [3] can be described thus: qHTS assay for small molecule agonists of the p53 signaling pathway - cell viability (AID 651633; calls by dose curve;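 further: p53RE-bla HCT reporter cells with a stable beta-lactamase p53 reporter; series mostly up to about 83 µM; nearly all actives have a fitted effect of over 30% in size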). The method in brief:
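Viability counter-read: CellTiter-Glo luminescence (30 min, room temperature) in the same p53RE-bla plates. These plates had been exposed to compounds for 16 h at 37 C.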

The nature of experiment [4]: qHTS assay for small molecule disruptors of the mitochondrial membrane potential - cell viability (AID 720634; calls by dose curve;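 further: human HepG2 liver cancer cells; series mostly up to about 83 µM; nearly all actives have a fitted effect of over 20% in size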). Put shortly:
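Cells: HepG2, 2,000/well, attached overnight. Compound 1 hr, 37 C/5% CO2. +m-MPI dye, +CellTiter-Glo 30 min RT. Readout: luminescence (ATP).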

Experiment [5] in a line: qHTS assay for small molecule disruptors of the mitochondrial membrane potential (AID 720635). Further: potency means the concentration at half of the fitted maximal effect. The method in brief:
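Mitochondrial membrane potential tracked with Mito-MPS dye, red aggregates (ex 540/em 590 nm) against green monomers (ex 490/em 535 nm). Compound treatment 1 hr at 37C, dye 30 min in HepG2.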

A short description of experiment [6]: qHTS assay to test for compound auto fluorescence at 590 nm (red) in HepG2 cells (AID 720674). Put shortly: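 Red autofluorescence (Ex/Em 540/590 nm, Rose Bengal sodium equivalents) was measured in HepG2 cells, 2,000 per well in MEM plus 10% FBS, plated overnight at 37 C. Readings were taken 1 hr after adding 23 nL compound or DMSO, at 37 C and 5% CO2.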
Experiment [7] can be described thus: qHTS assay to test for compound auto fluorescence at 535 nm (green) in HepG2 cells (AID 720675).
A short description of experiment [8]: qHTS assay to test for compound auto fluorescence at 460 nm (blue) in HEK293 cells (AID 720678). The method in brief:
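Blue-channel (Ex/Em 405/460 nm) intensity measured in HEK293 cultures after overnight compound exposure at 37C; signal expressed relative to triamterene. Cells plated 2,000 per well in 10% dialyzed FBS medium and allowed 4-5 hr to attach.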

Experiment [9] in a line: qHTS assay to test for compound auto fluorescence at 590 nm (red) in HEK293 cells (AID 720679). The method in brief:
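Red-channel autofluorescence (Ex/Em 540/590 nm; Rose Bengal sodium reference) was measured after overnight 37C, 5% CO2 exposure of attached HEK293 cells, 2,000 per well in medium with 10% dialyzed FBS.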

Experiment [10] in a line: qHTS assay to test for compound auto fluorescence at 535 nm (green) in HEK293 cells (AID 720680).
Experiment [11] can be described thus: qHTS assay to test for compound auto fluorescence at 460 nm (blue) in HEK293 cell free culture (AID 720681). Put shortly:
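Blue fluorescence (Ex 405/Em 460 nm, triamterene-equivalent) was read immediately after pin transfer of compound or DMSO into medium (DMEM, 10% FBS) without cells.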

A short description of experiment [12]: qHTS assay to test for compound auto fluorescence at 535 nm (green) in HEK293 cell free culture (AID 720682). Put shortly:
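Fluorescein serves as the green reference fluorophore; each compound's intrinsic emission at 535 nm (excitation 485 nm) is reported as an equivalent amount of that dye, measured in serum-containing DMEM without cells.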

Experiment [13] can be described thus: qHTS assay to test for compound auto fluorescence at 590 nm (red) in HEK293 cell free culture (AID 720683). Put shortly:
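Red-channel autofluorescence of compounds in culture medium (DMEM, 10% FBS), no cells, measured at 540/590 nm. Rose Bengal sodium is the reference fluorophore for equivalence.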

The nature of experiment [14]: qHTS assay to test for compound auto fluorescence at 590 nm (red) in HepG2 cell free culture (AID 720684). The method in brief:
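Plate contents were MEM with 10% FBS plus test compound or DMSO, no cells. Fluorescence was recorded with 540 nm excitation and 590 nm emission.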

The nature of experiment [15]: qHTS assay to test for compound auto fluorescence at 460 nm (blue) in HepG2 cell free culture (AID 720685). Put shortly:
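Compound (23 nL) or DMSO pinned into cell-free MEM with 10% FBS; blue fluorescence read at 405/460 nm excitation/emission, expressed as auto-fluorescence equivalency to triamterene.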

The nature of experiment [16]: qHTS assay to test for compound auto fluorescence at 535 nm (green) in HepG2 cell free culture (AID 720686).
Experiment [17] can be described thus: qHTS assay to test for compound auto fluorescence at 460 nm (blue) in HepG2 cells (AID 720687). Put shortly: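 Blue-channel autofluorescence (Ex/Em 405/460 nm, triamterene-equivalent) was measured after 1 hr compound exposure at 37 C, 5% CO2. Cells were HepG2, plated overnight at 37 C in MEM plus 10% FBS.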
Experiment [18] concerns the target Glucocorticoid receptor (Homo sapiens) (UniProt P04150). The experiment in a line: qHTS assay to identify small molecule agonists of the glucocorticoid receptor (GR) signaling pathway (AID 720691; active means well fitted activation curve with a large enough effect in the signal ratio in the repeat runs, not every such curve was filed as active; the % refers to the signal ratio). The method in brief:
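Fluorescence intensity from LiveBLAzer B/G FRET substrate (2 h, room temperature) reports beta-lactamase expression driven by the glucocorticoid response element in GR-bla HeLa cells after 18 h compound exposure at 37 C.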

Experiment [19] can be described thus: qHTS assay for small molecules that induce genotoxicity in human embryonic kidney cells expressing luciferase-tagged ATAD5 - cell viability (AID 651634; calls by dose curve; further: nearly all actives have a fitted effect of over 25% in size). Put shortly: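 Fluorescence from CellTiter-Fluor, reporting protease activity within live cells, served as the viability read-out. HEK293T cells carrying luciferase-tagged ATAD5 had been treated with compound for 15.5 hr at 37C.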

The target of experiment [20] is Glucocorticoid receptor (Homo sapiens) (UniProt P04150). The experiment in a line: qHTS assay to identify small molecule antagonists of the glucocorticoid receptor (GR) signaling pathway (AID 720692; active means well fitted inhibition curve with a large enough effect in the signal ratio in the repeat runs, not every such curve was filed as active; the % refers to the signal ratio). Put shortly:
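HeLa GR-bla cells; cmpd + dex 5 nM final, 18 h 37 C; LiveBLAzer B/G FRET substrate 2 h RT; fluorescence intensity read. Antagonist mode, qHTS.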

Inconclusive results are not listed. The source made the active and inactive calls. Unless noted, the call rests on the fitted dose curve; in most records, active means well fitted curve in the direction sought with a large enough effect in the repeat runs; inconclusive means weak or mixed curves; inactive means no such curve, though single readings can be large; an effect the other way counts as inactive or inconclusive.

Glucocorticoid receptor (Homo sapiens), sequence (P04150 whole entry, looked up): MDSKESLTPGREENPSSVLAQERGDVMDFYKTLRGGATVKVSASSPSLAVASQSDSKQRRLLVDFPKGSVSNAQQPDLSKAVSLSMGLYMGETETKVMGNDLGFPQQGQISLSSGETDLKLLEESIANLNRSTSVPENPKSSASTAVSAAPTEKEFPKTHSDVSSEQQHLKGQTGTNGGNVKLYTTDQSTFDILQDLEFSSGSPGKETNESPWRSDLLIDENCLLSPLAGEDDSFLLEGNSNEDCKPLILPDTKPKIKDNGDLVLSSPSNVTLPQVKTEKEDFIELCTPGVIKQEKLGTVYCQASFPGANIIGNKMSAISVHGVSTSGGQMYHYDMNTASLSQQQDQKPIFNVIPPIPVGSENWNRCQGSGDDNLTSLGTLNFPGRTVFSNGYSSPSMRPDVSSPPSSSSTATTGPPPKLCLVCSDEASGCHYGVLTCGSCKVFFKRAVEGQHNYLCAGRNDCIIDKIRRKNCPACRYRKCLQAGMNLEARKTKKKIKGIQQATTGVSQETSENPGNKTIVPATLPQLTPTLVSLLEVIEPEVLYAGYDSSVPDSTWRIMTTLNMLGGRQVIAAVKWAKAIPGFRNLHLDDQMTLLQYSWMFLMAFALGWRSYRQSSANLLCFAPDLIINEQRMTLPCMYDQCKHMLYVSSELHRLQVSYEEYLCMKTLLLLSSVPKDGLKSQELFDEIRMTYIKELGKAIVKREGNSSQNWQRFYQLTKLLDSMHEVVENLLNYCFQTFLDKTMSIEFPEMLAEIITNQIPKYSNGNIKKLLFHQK

`CCn1ccnc1CC1COc2ccccc2O1` (stereo not given): the compound was called inactive in experiment [1], in [3], in [6], in [7], in experiment [8] and in experiment [9]. In addition, the call in experiment [10], in [11], in [12], in experiment [13], in [14] and in experiment [15] was inactive. Besides, the compound was classed as inactive in experiment [16] and in experiment [17]. The Potency entry in experiment [2], in [4], in experiment [5] and in [18] was “inactive” each time.
Take `CCOC(=O)c1c(C)n(C)c2ccc(O)cc12`: the Potency result in experiment [2], in experiment [19], in experiment [4], in experiment [18] and in experiment [20] was “inactive” each time. The result in [3], in experiment [6], in experiment [7], in experiment [8], in [9] and in experiment [10] was inactive. For the same compound, the compound was called inactive in experiment [11], in experiment [12], in experiment [13], in experiment [14], in [15] and in experiment [16]. Besides, in experiment [17], the call was inactive. In addition, the Potency in experiment [5] is 7.84 µM (active).
Turning to `O=C(CCCN1CCC(O)(c2cccc(C(F)(F)F)c2)CC1)c1ccc(F)cc1`, the call in [1], in [3], in experiment [6], in experiment [7], in [8] and in [9] was inactive. Moreover, the outcome in experiment [10], in [11], in experiment [12], in experiment [13], in experiment [14] and in experiment [15] was inactive. The compound was classed as inactive in experiment [16] and in experiment [17]. Moreover, the Potency result in experiment [2], in experiment [4], in experiment [18] and in experiment [20] was “inactive” throughout.
As for `CCCCCOC(=O)CCCCC`, the call in experiment [1], in experiment [3], in experiment [6], in [7], in experiment [8] and in experiment [9] was inactive. Besides, the compound was called inactive in experiment [10], in experiment [11], in experiment [12], in [13], in experiment [15] and in [16]. Further, the compound was called inactive in [17]. The Potency result in [2], in experiment [4] and in experiment [18] was “inactive” in each case.
`Nc1c2c(nc3ccccc13)CCCC2O` (stereo not given): the compound was classed as inactive in experiment [1], in experiment [3], in [6], in [7], in experiment [8] and in experiment [9]. Moreover, the compound was called inactive in experiment [10], in experiment [11], in [12], in [13], in experiment [14] and in experiment [15]. Also, the compound was called inactive in experiment [16] and in experiment [17]. In addition, the Potency entry in experiment [2], in experiment [4], in [5], in experiment [18] and in experiment [20] was “inactive” each time.
In the case of `CS(=O)(=O)O`, the compound was called inactive in [1], in [3], in experiment [6], in [7], in [8] and in experiment [9]. Further, the compound was classed as inactive in experiment [10], in experiment [11], in [12], in [13], in experiment [15] and in experiment [16]. For the same compound, in [17], the compound was called inactive. The Potency entry in experiment [2], in experiment [4], in experiment [18] and in experiment [20] was “inactive” each time.
`CO[Si](CCCOCC1CO1)(OC)OC` (stereo not given): the call in experiment [1], in experiment [3], in [6], in experiment [7], in experiment [8] and in [9] was inactive. In addition, the compound was classed as inactive in experiment [10], in experiment [11], in [12], in [13], in experiment [15] and in experiment [16]. The compound was called inactive in experiment [17]. For the same compound, the Potency result in experiment [2], in [4], in [5], in [18] and in [20] was “inactive” throughout.
